Results: the supplement of paper PMC6555819

Key:
Test in all cases: PBM binding z-score (relative to random genomic background probes); higher = stronger binding; sequences stand for … in GC…GCGATTGACAGCGTAGAATGAAGG
[1] = tested on: FXR:RXRa (NR concentration 270 nM, RXRa partner concentration 90 nM)
Procedure, shortened: (§1)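 Binding buffer was PBS pH 7.4 with 2% milk, 0.02% Triton X-100, 1 mM DTT, 0.2 mg/mL BSA and 0.4 mg/ml salmon testes DNA. In it, ligand-free nuclear receptor dimers were incubated 1 h on custom Agilent 4×180K protein-binding microarrays carrying double-stranded probes. Antibodies against each partner (one per run) detected binding, and z-scores were calculated against random background probes after regression normalization of scanned fluorescence.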

[2] = tested on: LXRa:RXRa (NR concentration 270 nM, RXRa partner concentration 90 nM)
Procedure, shortened: as §1

[3] = tested on: LXRa homodimer (NR concentration 270 nM)
Procedure, shortened: as §1

[4] = tested on: LXRb:RXRa (NR concentration 270 nM, RXRa partner concentration 90 nM)
Procedure, shortened: as §1

[5] = tested on: LXRb homodimer (NR concentration 270 nM)
Procedure, shortened: as §1

[6] = tested on: PPARa:RXRa (NR concentration 270 nM, RXRa partner concentration 90 nM)
Procedure, shortened: as §1

[7] = tested on: PPARg:RXRa (NR concentration 180 nM, RXRa partner concentration 90 nM)
Procedure, shortened: as §1

[8] = tested on: PPARg:RXRa 270nM:90nM, anti-RXR (NR concentration 270 nM, RXRa partner concentration 90 nM)
Procedure, shortened: as §1

[9] = tested on: PPARg:RXRa 30nM:10nM, anti-RXR (NR concentration 30 nM, RXRa partner concentration 10 nM)
Procedure, shortened: as §1

[10] = tested on: PPARg:RXRa 90nM:30nM, anti-RXR (NR concentration 90 nM, RXRa partner concentration 30 nM)
Procedure, shortened: as §1

[11] = tested on: PPARg:RXRa DBDmut IVT, anti-RXR (DBD mutation: RXRa K156A/R161A, NR concentration 270 nM, RXRa partner concentration 90 nM)
Procedure, shortened: as §1

[12] = tested on: PPARg:RXRa IVT, anti-PPARg (NR concentration 270 nM, RXRa partner concentration 90 nM)
Procedure, shortened: as §1

[13] = tested on: PPARg DBDmut:RXRa IVT, anti-PPARg (DBD mutation: PPARg1 K132A/R137A, NR concentration 270 nM, RXRa partner concentration 90 nM)
Procedure, shortened: as §1

[14] = tested on: PPARg DBDmut IVT, anti-PPARg (DBD mutation: PPARg1 K132A/R137A, NR concentration 270 nM)
Procedure, shortened: as §1

[15] = tested on: PPARg homodimer (NR concentration 180 nM)
Procedure, shortened: as §1

[16] = tested on: PXR:RXRa (NR concentration 270 nM, RXRa partner concentration 90 nM)
Procedure, shortened: as §1

[17] = tested on: PXR homodimer (NR concentration 270 nM)
Procedure, shortened: as §1

[18] = tested on: RARa:RXR (NR concentration 270 nM, RXRa partner concentration 90 nM)
Procedure, shortened: as §1

[19] = tested on: RARa homodimer (NR concentration 270 nM)
Procedure, shortened: as §1

[20] = tested on: RARb:RXRa (NR concentration 270 nM, RXRa partner concentration 90 nM)
Procedure, shortened: as §1

Sequence | PBM binding z-score [1] | PBM binding z-score [2] | PBM binding z-score [3] | PBM binding z-score [4] | PBM binding z-score [5] | PBM binding z-score [6] | PBM binding z-score [7] | PBM binding z-score [8] | PBM binding z-score [9] | PBM binding z-score [10] | PBM binding z-score [11] | PBM binding z-score [12] | PBM binding z-score [13] | PBM binding z-score [14] | PBM binding z-score [15] | PBM binding z-score [16] | PBM binding z-score [17] | PBM binding z-score [18] | PBM binding z-score [19] | PBM binding z-score [20]
CCTTACGAGTCACTCCAGGTTATAGCATCGGAGT | 1.35 | 4.98 | 1.69 | 1.55 | 0.939 | 0.751 | 0.539 | 0.0713 | -0.0643 | -0.0945 | 0.574 | 0.424 | 0.623 | 0.364 | 1.41 | 1.2 | 1.12 | 0.999 | 1.56 | 0.664
TCTTGTAGATCAACAGGAGGTTAAGATAGATCGA | 0.606 | 1.82 | 0.251 | 0.87 | -0.281 | 1.34 | 0.413 | 1.07 | 2.4 | 1.53 | 1.53 | 1.03 | 0.933 | 1.02 | 0.31 | 0.729 | -0.114 | 1.05 | 0.362 | 0.506
TCATATAGGTAATACAGATGAAAGTCGGCATCTA | 0.463 | 0.531 | 0.032 | 0.521 | 0.268 | 1.08 | 1.47 | 1.93 | 4.02 | 2.97 | 3.53 | 2.32 | 1.22 | 1.05 | 0.725 | 0.46 | 0.387 | 0.646 | 1.28 | 0.19
CCTACTGGGCGAAAAAGGTCATTGATGCCGATAA | 3.16 | 3.79 | 2.59 | 3.91 | -0.182 | 4.45 | 1.67 | 3.1 | 0.977 | 1.93 | 0.836 | 1.94 | -0.234 | -0.941 | 2.25 | 4.39 | 1.04 | 4.66 | 0.67 | 3.68
CTCGAGAGGTCGGTTGAGGTGAGTATACGGATAA | 2.48 | 1.8 | -0.0602 | 2.2 | -0.474 | 2.93 | 0.425 | 0.591 | -0.178 | 0.092 | 0.581 | 0.606 | -0.792 | -0.363 | 0.728 | 3.5 | 0.389 | 2.64 | -0.682 | 2.05
GATACAGGGTCAAGGCCAGGGTACGCGTATTGAT | 6.68 | 4.26 | -0.139 | 3.62 | -0.397 | 5.82 | 5.63 | 5.3 | 2.2 | 4.46 | 1.85 | 4.19 | 0.695 | 0.43 | 3.1 | 4.32 | 0.122 | 5.19 | 0.648 | 4.5
CTCGAAAGGTCGTGCTCATGTGAGTATACCAAAC | 5.17 | 3.72 | 0.36 | 3.54 | 0.234 | 5.08 | 2.86 | 3.9 | 0.836 | 2.6 | 1.04 | 1.63 | 0.526 | 0.798 | 1.16 | 3.17 | 0.0761 | 4.03 | 0.231 | 4.13
CAAATTAGGTCACCGGAAGGTCAAAGTCCGCATG | 6.61 | 6.31 | 5.39 | 5.47 | 1.82 | 6.44 | 9.14 | 7.56 | 5.87 | 7.39 | 8.26 | 8.72 | 5.54 | 4.55 | 7.17 | 6.18 | 1.78 | 7.5 | 2.54 | 5.54
ATCGAAAGGTCGACGATGTGAGTATACACCGTTT | 3.67 | 3.02 | -0.0144 | 2.55 | 0.246 | 4.4 | 2.46 | 2.71 | 0.896 | 1.84 | 0.505 | 1.37 | 0.994 | 1.25 | 1.43 | 2.29 | 0.0146 | 3.17 | 0.516 | 3.94
CCTACTGGGGCAGAAAGGTTACCATACCATCCGG | 0.253 | 0.567 | 0.201 | 0.837 | -0.839 | 2.14 | 2.05 | 2.74 | 0.989 | 2.22 | 3 | 4 | 0.246 | -0.987 | 1.63 | 0.791 | -0.188 | 1.85 | 0.396 | 1.87
CCTACTGGGCCTTCAGGTCATTGATATCAACGTT | 1.24 | 0.751 | 0.919 | 1.3 | -0.3 | 1.93 | 0.682 | 1.85 | 0.024 | 1.09 | 2.17 | 2.64 | 0.207 | 0.0216 | 1.5 | 1.47 | 0.552 | 1.5 | -0.361 | 1.7
AGAATGAGGTTACCAAAGATCAAGGAAACGCTTG | 2.13 | 7.01 | 0.25 | 4.24 | -0.325 | 3.7 | 2.89 | 3.09 | 1.08 | 2.26 | 3.78 | 3.43 | 0.922 | 0.563 | 0.97 | 2.06 | -0.325 | 2.48 | -0.42 | 2.25
CCTACTGGCCCATCAGGTCATTGATATCAACGTT | 1.56 | 1.2 | 1.15 | 1.63 | 0.0775 | 1.62 | 0.503 | 1.07 | 0.112 | 0.701 | -0.199 | 1.1 | -0.917 | 0.381 | 1.47 | 1.61 | 0.678 | 1.83 | 0.604 | 1.71
AATACAGGGTCACCAGGCCAGAGTAGGTACGAAT | 7.09 | 5.86 | 0.943 | 4.55 | 0.722 | 6.07 | 8.01 | 6.75 | 3.76 | 5.35 | 3.62 | 5.06 | 1.5 | 0.986 | 2.07 | 4.02 | 0.26 | 5.4 | 0.737 | 4.53
